We go through 124 compounds from PMC9574860, “Chemical Toolkit for PARK7: Potent, Selective, and High-Throughput” (Journal of Medicinal Chemistry, 2022).

Out of some 7,900 compounds screened, about 400 (5.1%) showed an effect of 50% or more. Many of the other results were omitted from the sample, so strong results are more common in it than they were.

Sequence of Parkinson's disease protein 7 (PARK7/DJ1) (Q99497 whole entry, looked up, the tested form may be a part): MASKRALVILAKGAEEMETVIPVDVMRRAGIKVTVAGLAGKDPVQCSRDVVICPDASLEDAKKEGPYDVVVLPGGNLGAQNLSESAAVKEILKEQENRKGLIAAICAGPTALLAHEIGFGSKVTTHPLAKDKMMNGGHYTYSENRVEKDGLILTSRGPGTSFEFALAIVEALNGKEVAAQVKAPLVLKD

The target of this experiment is Parkinson's disease protein 7 (PARK7/DJ1) (human, UniProt Q99497). The experiment in a line: primary screen, percent inhibition; read as competition with a fluorescent probe by fluorescence polarization; higher = more effect of the substance. The following applies: 100 µM. In a few lines:
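Fluorescence-polarization probe displacement (JYQ-107, 20 nM final, 2 h) after 2 h preincubation of PARK7 (0.2 μM final) with each fragment at 100 μM final. Read-out ex/em 480/520 nm; remaining activity derived from FP signal loss relative to reference controls.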
Regarding `CN(Cc1cccs1)C(=O)CCl`, the Inhibition % stood at 36.6%.
Take `COC(=O)c1ccc(S(=O)(=O)F)cc1F`: the Inhibition % came out at 4.21%.
The figure for `O=C(CCl)Nc1ccc(S(=O)(=O)N2CCCCC2)cc1` is 92.7%.
The same measure for `C=CC(=O)NC1CCc2cn(C(C)C)nc2C1` (stereo not shown): 11.9%; for `CC1CC(Sc2nccc(C(F)(F)F)n2)C(=O)O1` (stereo not shown): 3.32%.
The same measure for `C=CC(=O)NCC1CCCc2sc(C)nc21` (stereo not shown): 5.16%; for `O=c1ccc2cc(S(=O)(=O)OCC(F)(F)F)ccc2o1`: 6.17%; for `O=S(=O)(F)CCSc1nnc2sc3ccccc3n12`: 7.67%.
As to `CC1CCC(N(C)C(=O)CCl)CC1` (stereo not shown), the Inhibition % turned out to be 101%.
Turning to `C=CC(=O)Nc1ccc2c(c1)CCC2`, the Inhibition % was determined as 7.23%.
The same measure for `Cn1ncc(C(=O)O)c1C#N`: 13.7%; for `CS(=O)(=O)n1cnc2ccccc21`: 11.4%.
The figure for `N#CC(=Cc1ccccc1)C(=O)O` is 0.493%; for `CS(=O)(=O)N1CCc2cc(C(=O)CCl)ccc21` it is 36.2%; for `COC(=O)c1c(NC(=O)CCl)sc(C)c1C` it is 10.8%.
The same measure for `C=C(Cl)CSc1nc2ccsc2c(=O)n1C`: 13.1%; for `CC1(C)OB(c2cncc(NS(=O)(=O)c3ccccc3)c2)OC1(C)C`: 8.59%.
Turning to `O=C(CCl)NCC#Cc1ccccc1`, the Inhibition % was determined as 1.08%.
The figure for `C=CC(=O)NC(C)c1csnn1` (stereo not shown) is 10%; for `O=C(CCl)NC(=O)Nc1ccc2c(c1)OCCCO2` it is 7.15%.
On to `COC(=O)c1ccccc1N(C)C(=O)CCl`, for which the Inhibition % was determined as 6.59%.
On to `N#CSc1ccc(NC(=O)CCl)c(F)c1`, for which the Inhibition % was 72%.
The same measure for `O=C(CCl)Nc1ccc([N+](=O)[O-])cc1C(F)(F)F`: 12.1%; for `Cn1cc(NS(=O)(=O)c2cccc(S(=O)(=O)F)c2)ccc1=O`: 103%.
The figure for `O=C(Nc1ccncc1)N1CCC(C2OCCO2)CC1` is 9.17%; for `Sc1ccc(Cl)nn1` it is 53.5%; for `COc1cc(OC)c(C(=O)CCl)c(OC)c1` it is 5.2%.
With `O=C(CCl)N1CCN(C(=O)C2CC2)CC1`, the Inhibition % was 56.1%.
As for `O=C(CCl)Nc1ccc(N=Nc2ccccc2)cc1`, the Inhibition % came to 5.15%.
The same measure for `CN(CCOc1ccccc1F)c1cccnc1C#N`: 40.3%; for `CN(C)S(=O)(=O)c1ccc(S)nc1`: 31.2%; for `C=CS(=O)(=O)c1ccccc1`: 9.43%.
The figure for `FC(F)(F)c1ccc(S)nn1` is 25.5%.
The figure for `C=CC(=O)NC(C)c1cnn(C)c1` (stereo not shown) is 5.67%.
Take `Cc1ccc(OC2CCCC2)c(B(O)O)c1`: the Inhibition % is on record as 2.59%.
The figure for `CC1CCN(C(=O)CCl)c2ccccc2S1` (stereo not shown) is 6.09%; for `Cc1cc(-n2c(C)cc(C(=O)CCl)c2C)no1` it is 7.75%; for `COc1ccc(S(=O)(=O)n2ccc(C)n2)cc1C` it is 2.32%.
`CN(c1ccccc1)S(=O)(=O)c1ccccc1S(=O)(=O)F`: the Inhibition % came out at 96.6%.
The same measure for `C=CC(=O)NCC1CCC(F)(F)CC1`: 5.38%; for `Fc1ccc(C2=NOC(CCl)C2)cc1` (stereo not shown): -2.86%.
The same measure for `C=CC(=O)N(C)CC(=O)N1CCOCC1`: 16.7%.
The figure for `CN(C)CCc1ccc(B(O)O)cc1.Cl` is 2.57%; for `O=C(C1CCOCC1)N1CCC(CS(=O)(=O)F)CC1` it is 20.1%; for `COc1ccc(B2OC(C)(C)C(C)(C)O2)c(N)c1` it is 56%.
Regarding `C=CC(=O)N1CCC(Cc2ccncc2)C1` (stereo not shown), the Inhibition % came to 6.08%.
The same measure for `CC(=O)NCc1ccc(C(=O)CCl)o1`: 92.2%; for `C=CC(=O)NCc1coc2ccccc12`: 7.72%; for `CN(CCc1ccccc1)c1nccnc1C#N`: 3.72%.
The same measure for `CC(C)NC(=O)C(C#N)=Cc1cccc(O)c1`: 19.6%; for `CC(NC(=O)Oc1ccccc1)C(=O)O` (stereo not shown): 10.1%.
The same measure for `O=C(CCl)c1c[nH]c2ccccc12`: 37.9%; for `Cc1cc(C(=O)Cn2cnc(C#N)n2)c(C)n1C1CC1`: 17.1%; for `CCCC(=O)Nc1ccc(C(=O)CCl)cc1`: 5.21%.
For the compound `Cc1cc(C(=O)Cn2cnc(C#N)n2)c(C)[nH]1`, the Inhibition % is 7.96%.
Turning to `COc1cc(C(=O)O)ccc1S(=O)(=O)F`, the Inhibition % came out at 31.2%.
Consider `CS(=O)(=O)c1ccc(CNC(=O)CCl)cc1`, for which the Inhibition % stood at 10.2%.
The figure for `C=CC(=O)N1CCN(CC2CCOCC2)CC1` is 12.9%; for `COc1cc(C)c(C(C)NC(=O)CCl)cc1OC` (stereo not shown) it is 3.84%.
The same measure for `O=C(CCl)NC(=O)c1ccc(OC(F)F)cc1`: 28.9%; for `O=S(=O)(F)c1ccc2cn[nH]c2c1`: 72.5%.
The same measure for `Cc1noc(C2CCN(Cc3cc(C#N)n(C)c3)C2)n1` (stereo not shown): 6.79%; for `O=c1[nH]c(-c2ccc(S(=O)(=O)F)cc2)nc2ccccc12`: 13%; for `C=CC(=O)NCCc1cnn(C)c1`: 3.91%.
Consider `CC1CN(C(=O)CN2CCSC2=O)C(C)CO1` (stereo not shown), for which the Inhibition % is 4.59%.
The figure for `O=S1(=O)CCCC(CCl)C1` (stereo not shown) is -4.37%.
For `COc1ccc(NC(=O)NC(=O)CCl)cc1`, the Inhibition % turned out to be 1.55%.
The figure for `COC(=O)c1ccc(CS(=O)(=O)F)cc1` is 7.95%; for `O=C(C1CCOCC1)N1CCCCC1CCS(=O)(=O)F` (stereo not shown) it is 82.4%.
As to `CC1CC(N2CCn3c(nnc3C3CC3)C2)C(=O)O1` (stereo not shown), the Inhibition % is given as 18%.
As for `CC1(C)NC(=O)C1(C)C`, the Inhibition % is 2.57%.
The same measure for `Cn1ncc(C(=O)Nc2cccc(S(=O)(=O)F)c2)c1C#N`: 4.68%; for `C=CCOc1ccc(Cl)c(C#N)n1`: 4.33%; for `O=C(CCl)N1CCCC1=O`: 79.2%.
The figure for `CC1(C)OB(c2ccc3ccoc3c2)OC1(C)C` is 9.89%; for `Cc1cc(C#N)cc(C(=O)O)n1` it is 4.24%; for `Cl.O=C(CCl)Nc1ccccn1` it is 14.1%.
The same measure for `CCOc1cc(C)c(Cl)cc1S(=O)(=O)n1cnc(C)c1`: 5.28%.
Regarding `CC1(C)OB(c2cc(CN3CCCC3)ccc2F)OC1(C)C`, the Inhibition % was 3.85%.
The same measure for `C=CC(=O)NCc1cc2ccccc2s1`: 13.3%; for `Cc1ccccc1CN(C)C(=O)CCl`: 56.6%; for `O=C1NC(=O)C(CCS(=O)(=O)F)N1` (stereo not shown): 97.6%.
The figure for `C=CC(=O)N(C)CC(=O)Nc1csc(C)n1` is 7.47%; for `CCOc1ccc(CN(C)C(=O)CCl)cc1` it is 67.6%.
On to `Cc1ccc(CNC(=O)n2ccnc2)cc1`, for which the Inhibition % is 104%.
With `O=C1OCCC1N1C(=O)c2ccccc2S1(=O)=O` (stereo not shown), the Inhibition % was 6.02%.
The figure for `C=CC(=O)N1CCN(CC)C(=O)C1(C)C` is 2.96%; for `CC1(C)CCC(OS(C)(=O)=O)CC1` it is 16.9%.
In the case of `O=C(CCl)Nc1ccc(F)c(F)c1F`, the Inhibition % was 32.8%.
The figure for `CC(C)CNc1oc(Cc2ccccc2)nc1C#N` is 6.85%; for `CC1(C)OB(c2cccc(CN3CCOCC3)c2)OC1(C)C.Cl` it is 25.8%; for `O=C(Nc1cccc(S(=O)(=O)F)c1)C1(CF)CCOCC1` it is 95.3%.
On to `O=C(CCl)NC(=O)c1cccs1`, for which the Inhibition % is reported as 23.4%.
The figure for `O=C(O)c1csc(C(=O)CCl)c1` is 102%; for `C=CC(=O)NC(C)(C)c1noc(C(C)(C)C)n1` it is 17.1%.
The figure for `O=C(N[C@H]1CC[C@@H](CS(=O)(=O)F)C1)c1cccs1` (racemic) is 96.8%; for `Nc1ccc(N2CCC2=O)cc1` it is 16.5%.
On to `CN(Cc1ccc(N(C)C)cc1)C(=O)CCl.Cl`, for which the Inhibition % is recorded as 71.3%.
The same measure for `O=C1OCCC1Sc1ncnc2ccccc12` (stereo not shown): 54.5%; for `O=C(Cc1ccc2c(c1)CCO2)Nc1cccc(S(=O)(=O)F)c1`: 94.3%.
The figure for `CC(=O)N1CCN(C(=O)C=Cc2c(C)nn(C)c2Cl)CC1` is 8.55%.
Take `Cc1ccc(Sc2ccc(NC(=O)CCl)cc2)cc1C`: the Inhibition % is listed as 34.5%.
The figure for `O=C(CCl)Nc1ccccc1SC(F)F` is 9.47%; for `COC(C)c1cccc(NC(=O)c2cccnc2S)c1` (stereo not shown) it is 4.97%; for `c1ncc(C2OCCO2)s1` it is 38.6%.
The same measure for `CCc1ccccc1NC(=O)CCl`: 13.2%.
The same measure for `Cc1cc(C)cc(OC(=O)N2CCOCC2)c1`: 6.2%.
Turning to `CC1(C)OB(c2cc3ccccc3cc2Br)OC1(C)C`, the Inhibition % is recorded as 11.9%.
The same measure for `O=C(CCl)NC(=O)Nc1ccccc1`: 28.5%.
Take `CN(CCN1C(=O)CCC1=O)Cc1nc2c(s1)CCCC2`: the Inhibition % is recorded as 9.47%.
The figure for `CN(C)C(=O)c1ccc(NC(=O)CCl)cc1` is 44.1%; for `C=CC(=O)NCc1nnc2n1CCCC2C(F)(F)F` (stereo not shown) it is 8.99%.
The same measure for `C=CC(=O)Nc1cc(CC(C)(C)C)nn1C`: 8.54%; for `COC(F)(F)C(F)(F)c1ccc(B2OC(C)(C)C(C)(C)O2)cc1`: 6.09%; for `O=C(CCl)NCC(=O)N1CCCC1`: 2.12%.
The figure for `Cc1ccc(C=CS(=O)(=O)Nc2ccc(C#N)cn2)cc1` is 11.1%; for `CC1(C)C(=O)Nc2ccc(C(=O)CCl)cc21` it is 32.9%.
For the compound `CCCNC(=O)C(C#N)=Cc1oc(C)nc1C`, the Inhibition % is 19.4%.
The figure for `N#Cc1cc(Cl)nc(C2CC2)n1` is 4.67%.
The figure for `O=C(c1ccccc1)N1CCC(CCl)C1` (stereo not shown) is 2.86%; for `N#Cc1ccc(Cl)cn1` it is 8.27%.
For the compound `NCC1CCCCN1C(=O)C=Cc1ccccn1` (stereo not shown), the Inhibition % is given as 1.06%.
The figure for `N#CC(=Cc1ccc(-c2ccc(Cl)cc2Cl)o1)C(N)=O` is 3.17%.
The same measure for `N#Cc1c(Cl)nc2sccn12`: 4.22%.
